# Measurements as given in PubChem BioAssay (NCI).
# Compounds without any hit were thinned out: in the full panel of roughly 79,000, 15% have a hit. Unmarked numbers belong to inactive results. Activity calls are given as the source filed them. No stated cut-off is given here; in the data, active means growth inhibition above about 70%; inactive means the rest.
# Legend:
# [1] = NCI Yeast Anticancer Drug Screen. Data for the rad50 strain (AID 155);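 further: 0% = growth of vehicle-only cultures of the same strain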; settings: S. cerevisiae rad50 strain growth inhibition, hits give high values
# Method in brief: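 Yeast carrying a defined DNA repair defect were exposed to test compounds, and growth was compared with vehicle-treated controls to give percent inhibition.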
# [2] = NCI Yeast Anticancer Drug Screen. Data for the mec2-1 strain (AID 157); settings: S. cerevisiae mec2-1 strain, hits give high values
# Method in brief: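 Each compound was tested on mec2-1 yeast, a strain altered in DNA damage repair or cell cycle control. Growth inhibition is reported relative to vehicle.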
# [3] = NCI Yeast Anticancer Drug Screen. Data for the sgs1 mgt1 strain (AID 161);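 further: 0% = growth of cultures given vehicle only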; settings: S. cerevisiae sgs1 mgt1 strain, hits give high values
# Method in brief: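 Mutant yeast exposed to compound; growth scored against vehicle-only wells.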
# [4] = NCI Yeast Anticancer Drug Screen. Data for the cln2 rad14 strain (AID 165);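 further: 0% = growth equal to vehicle treated cultures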; settings: S. cerevisiae cln2 rad14 strain, hits give high values
# Method in brief: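 Test compounds were added to cln2 rad14 yeast cultures; inhibition of growth was then determined by comparison with vehicle treatment.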
# [5] = NCI Yeast Anticancer Drug Screen. Data for the bub3 strain (AID 167); settings: S. cerevisiae bub3 mutant strain, hits give high values
# Method in brief: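 Compounds were applied to a genetically altered yeast strain carrying a cell-cycle control defect. Growth inhibition was scored against vehicle-treated controls.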
# [6] = NCI Yeast Anticancer Drug Screen. Data for the mlh1 rad18 strain (AID 175); settings: S. cerevisiae mlh1 rad18 strain growth inhibition, hits give high values
# Method in brief: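 Inhibition values reflect reduced growth of mutant yeast versus vehicle-treated controls following compound exposure; the mutations affect DNA damage repair.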
# [7] = at 5.0 µM (retest, dose inferred, filed as 0.5)
# [8] = at 50.0 µM (retest, dose inferred, filed as 5.0)
SMILES,"growth inhibition [1, 7]","growth inhibition [1, 8]",growth inhibition ([1]; at 50.0 µM),"growth inhibition [2, 7]","growth inhibition [2, 8]",growth inhibition ([2]; at 50.0 µM),"growth inhibition [3, 7]","growth inhibition [3, 8]",growth inhibition ([3]; at 50.0 µM),"growth inhibition [4, 7]","growth inhibition [4, 8]",growth inhibition ([4]; at 50.0 µM),"growth inhibition [5, 7]","growth inhibition [5, 8]",growth inhibition ([5]; at 50.0 µM),"growth inhibition [6, 7]","growth inhibition [6, 8]",growth inhibition ([6]; at 50.0 µM)
O=C(/C=C\c1cccc2ccccc12)c1ccccn1,7%,97% (active),98.2% (active),4%,97% (active),93.5% (active),12%,99% (active),98.8% (active),0%,97% (active),87.2% (active),20%,99% (active),97% (active),9%,99% (active),99% (active)
N#CS/C=C/SC#N,99% (active),99% (active),99.5% (active),100% (active),100% (active),99.5% (active),99% (active),99% (active),99.5% (active),99% (active),100% (active),99.1% (active),100% (active),99% (active),99% (active),99% (active),100% (active),99.5% (active)
CC1=C(C)C1[N+](=O)[O-],45%,94% (active),78% (active),35%,97% (active),79.8% (active),44%,98% (active),69%,25%,68%,24.4%,49%,97% (active),65.7%,64%,95% (active),62.9%
CCCCC(=O)c1nc(N(CC2CCCCC2)C(=O)NC)sc1N,-3%,11%,1.8%,-4%,35%,-13.4%,-1%,57%,7.75%,-1%,7%,44.2%,-3%,33%,6.3%,-3%,12%,16.8%
CCCCCCCCCCCCCCCCN1CCSCC1,39%,98% (active),98.3% (active),45%,99% (active),99% (active),65%,99% (active),98.9% (active),23%,99% (active),98.7% (active),36%,99% (active),99% (active),69%,99% (active),98.7% (active)
COC(=O)c1c(C)cccc1C(=O)c1c(C)cc(C)cc1C,-6%,63%,73.1% (active),21%,68%,82.2% (active),-1%,82% (active),91.8% (active),-26%,45%,15.2%,2%,56%,88.2% (active),4%,85% (active),91.8% (active)
CC(/C=C1\C(=O)N(C)C(CC(C)C(Cl)(Cl)Cl)C(=O)N1C)C(Cl)(Cl)Cl (stereo not given),6%,78% (active),62.8%,7%,74% (active),30.8%,4%,76% (active),57.7%,25%,74% (active),38.5%,28%,79% (active),36.2%,13%,79% (active),70.7% (active)
CC(=O)OC1CCC2(C)C(=CCC3C2CCC2(C)C3CC(C(N)=O)C2C(C)=O)C1 (stereo not given),-2%,25%,49%,1%,79% (active),14.6%,6%,75% (active),76.8% (active),-3%,57%,61.6%,9%,97% (active),7.4%,-1%,70% (active),59.3%
Nc1ncnc2c1c(-c1ccccc1)cn2-c1ccc(I)cc1,54%,-2%,33.4%,23%,0%,75.2% (active),65%,-3%,41.1%,24%,-2%,94.2% (active),32%,0%,97.3% (active),26%,-2%,47.9%
CC(=O)OCc1ccc2c(c1)C(O)NC(=O)O2 (stereo not given),8%,45%,36%,2%,13%,21.9%,13%,69%,51.8%,-5%,18%,16.2%,0%,-7%,-23.1%,43%,88% (active),55.6%
